Experimental findings from PubChem BioAssay are described below.

The nature of test [1]: compounds altering circadian rhythm period length – cell-based, LOPAC library, luminescence reporter (AID 2774).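 Further: values are relative to mean of DMSO wells on each plate.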 The conditions noted are these: circadian reporter cells, at 7 µM, actives lie on both sides.
The test system of test [2] is Hepatitis C virus NS3 helicase. Nature of the test: blockers of NS3h binding to ssDNA – biochemical, fluorescence polarization, LOPAC1280 library, primary screen (AID 687035; in the data active means inhibition above about 37%). The following applies: Purified HCV NS3 helicase, Cy5-dT15 ssDNA binding fluorescence polarization; stronger effect = higher value; concentration not given here. Background: In fluorescence polarisation assays a small probe gives low polarisation when free and higher when bound to something large.

A short description of test [3]: compounds altering Cy5-DNA-NS3h complex signal – biochemical, LOPAC1280, artefact control for HCV NS3 helicase inhibitor project (AID 687037). The conditions noted are these: Cy5-DNA-NS3h complex fluorescence interference counterscreen. A general note: Counterscreens check selectivity or assay interference.
A short description of test [4]: viability loss with induced miR-34 in A549 – imaging, A549 dox-inducible miR-34, nuclei and caspase counts, primary screen (AID 1347080;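 active means compounds whose cell count with miR-34 switched on is under 0.7 times the count with it off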). The following applies: A549 miR-34 inducible, Hoechst nuclei count, 48 h.
Test [5] can be described thus: blockers of cellular phospholipid synthesis – cell-based, LOPAC library, screen 4, primary screen (AID 1347384). The conditions noted are these: animal cells, phospholipid biosynthesis inhibition screen; at 10 µM.
A short description of test [6]: galactose survival enhancers in mitochondrial complex I cybrids – cell-based, galactose medium, ATP luminescence, primary screen (AID 1645843;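 active means z-score of at least 1.8 in each of two replicates, scored against plate mean and spread of sample wells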;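 further: positive z means more ATP and so rescue of galactose-driven cybrid death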). The conditions noted are these: complex I mutant cybrid cells, 72 h, stronger effect = higher value.
The nature of test [7]: P. berghei load reduction in hepatocytes – cell-based, HepG2, luciferase luminescence, HepG2 viability, primary screen (AID 624349; in the data active means parasite load remaining mostly below about 12%, no sharp cut-off; inactive means mostly above about 10%;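 further: 100% = mean of DMSO negative control wells on the same plate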). The following applies: P. berghei liver stage in HepG2, luciferase luminescence, concentration not given here; parasite load remaining: stronger effect = lower value; viability: measured here: HepG2 viability without parasites.
Where [8] appears, read: stronger effect = lower value, cell number ratio, induced over uninduced.
Where [9] appears, read: measured here: relative caspase fold change +Dox/-Dox.
Setting [10] is: measured here: total cells with miR-34 induction, stronger effect = lower value.
Setting [11] is: measured here: total cells without miR-34 induction.

Calls of active or inactive are those of the source. Unless noted, how the calls were made is not given here.

One may read the inhibition as the relative decrease from the control value, in per cent. As to `Nc1nc(Cl)nc2c1ncn2[C@@H]1O[C@H](COP(=O)(O)OP(=O)(O)OP(=O)(O)O)[C@H](O)C1O` (stereo partly drawn), the period change in test [1] was -0.055 h (inactive). Also, in test [2], the inhibition was 37% (active). Besides, the fluorescence ratio (interference) in test [3] is 1 (inactive). Moreover, the fold change in test [4] (setting [8]) is 1.14 (inactive); in test [4] (setting [9]), 1.19. The cell count turned out to be 2920 in test [4] (setting [10]) and 2560 in test [4] (setting [11]). Also, the compound was classed as inactive in test [5]. The z-score in test [6] is 0.235 (inactive).
`NC/C=C\C(=O)O`: in test [1], the period change was 0.03 h (inactive). Further, in test [2], the inhibition is -3% (inactive). Further, in test [3], the fluorescence ratio (interference) was 1 (inactive). In addition, the fold change is 1.03 (inactive) in test [4] (setting [8]) and 1.8 in test [4] (setting [9]). Also, the cell count amounted to 9360 in test [4] (setting [10]) and 9050 in test [4] (setting [11]). For the same compound, in test [5], the result was inactive. Moreover, the z-score in test [6] was -1.38 (inactive).
On to `N[C@H](CO)C(=O)O`, for which the period change in test [1] was -0.02 h (inactive). Moreover, the inhibition in test [2] is -3% (inactive). The fluorescence ratio (interference) in test [3] is 1 (inactive). Also, the fold change is 0.97 (inactive) in test [4] (setting [8]) and 2.63 in test [4] (setting [9]). In addition, the cell count worked out at 10300 in test [4] (setting [10]) and 10600 in test [4] (setting [11]). The outcome in test [5] was inactive. Moreover, in test [6], the z-score was 0.31 (inactive).
For `NC(=O)C1=CN(C2OC(COP(=O)(O)OP(=O)(O)OC[C@H]3O[C@@H](n4cnc5c(N)ncnc54)C(OP(=O)(O)O)[C@H]3O)C(O)C2O)C=CC1` (stereo partly drawn), in test [1], the period change is -0.03 h (inactive). In addition, the inhibition in test [2] is -4% (inactive). In addition, in test [3], the fluorescence ratio (interference) was 1 (inactive). Besides, the fold change was 1.07 (inactive) in test [4] (setting [8]) and 1.18 in test [4] (setting [9]). Moreover, the figures for the cell count in test [4] (setting [10]) and in test [4] (setting [11]) were 9810 and 9130, respectively. Moreover, in test [5], the outcome was inactive. In addition, the z-score in test [6] was 1.12 (inactive).
As for `OCC1NCC(O)C(O)C1O` (stereo not drawn), in test [1], the period change was 0.035 h (inactive). The inhibition in test [2] was -2% (inactive). In addition, the fluorescence ratio (interference) in test [3] was 1 (inactive). The fold change in test [4] (setting [8]) is 0.93 (inactive); in test [4] (setting [9]), 1.34. In addition, the cell count in test [4] (setting [10]) was determined as 9950; in test [4] (setting [11]) it was 10700. The outcome in test [5] was inactive. The z-score in test [6] is -0.145 (inactive).
As to `COc1cc2c(CCNC(C)=O)c[nH]c2cc1O`, the period change in test [1] was -0.175 h (inactive). Further, the inhibition in test [2] was -2% (inactive). Moreover, in test [3], the fluorescence ratio (interference) was 1 (inactive). Besides, the fold change in test [4] (setting [8]) is 0.921 (inactive); in test [4] (setting [9]), 1.6. Moreover, the cell count in test [4] (setting [10]) turned out to be 10100; in test [4] (setting [11]), 11000. Further, the compound was classed as inactive in test [5]. Moreover, the z-score in test [6] was -0.44 (inactive).
One may read the viability as a per cent measure of how many cells are alive, often set against a control. Consider `N#Cc1cc([N+](=O)[O-])c2sc(C(N)=O)[n+]([O-])c2c1`, for which, in test [7], the parasite load remaining was 32.2% (inactive). The same compound came in with a viability in test [7] of 76.2%. Moreover, the inhibition in test [2] was -4% (inactive). In addition, in test [3], the fluorescence ratio (interference) is 1 (inactive). In addition, the fold change is 1.08 (inactive) in test [4] (setting [8]) and 1.61 in test [4] (setting [9]). Besides, the results for the cell count in test [4] (setting [10]) and in test [4] (setting [11]) were 7220 and 6660, respectively. Also, the call in test [5] was inactive. Further, in test [6], the z-score is -1.46 (inactive).
Regarding `C[C@H](Cc1ccccc1)Nc1ncnc2c1ncn2[C@@H]1O[C@H](CO)[C@H](O)C1O` (stereo partly drawn), the period change in test [1] was -0.12 h (inactive). Also, in test [2], the inhibition was -8% (inactive). Also, the fluorescence ratio (interference) in test [3] was 1 (inactive). The fold change in test [4] (setting [8]) was 1.08 (inactive); in test [4] (setting [9]), 0.57. In addition, the cell count worked out at 9860 in test [4] (setting [10]) and 9130 in test [4] (setting [11]). For the same compound, the call in test [5] was inactive. Besides, the z-score in test [6] was 1.45 (inactive).
In the case of `O[Si](CCCN1CCCCC1)(c1ccc(F)cc1)C1CCCCC1` (stereo not drawn), the period change in test [1] is -0.3 h (inactive). Moreover, in test [2], the inhibition is -2% (inactive). Besides, the fluorescence ratio (interference) in test [3] was 1 (inactive). Moreover, the fold change in test [4] (setting [8]) is 0.937 (inactive); in test [4] (setting [9]), 1.64. The results for the cell count in test [4] (setting [10]) and in test [4] (setting [11]) were 8140 and 8690, respectively. The call in test [5] was inactive. For the same compound, the z-score in test [6] is -0.95 (inactive).
For `COc1ccccc1N1CCN(CCCNc2c(C)c(=O)n(C)c(=O)n2C)CC1`, the period change in test [1] is -0.1 h (inactive). Further, in test [2], the inhibition was -5% (inactive). Besides, in test [3], the fluorescence ratio (interference) is 1 (inactive). Also, the fold change in test [4] (setting [8]) was 0.886 (inactive); in test [4] (setting [9]), 2.76. The figures for the cell count in test [4] (setting [10]) and in test [4] (setting [11]) were 8920 and 10100, respectively. Further, in test [5], the result was inactive. In addition, the z-score in test [6] was 0.025 (inactive).
For `NC(=O)c1ccccc1`, the period change in test [1] is -0.185 h (inactive). The inhibition in test [2] is 0% (inactive). Further, the fluorescence ratio (interference) in test [3] is 1 (inactive). For the same compound, the figures for the fold change in test [4] (setting [8]) and in test [4] (setting [9]) were 0.988 (inactive) and 1.76, respectively. Besides, the cell count in test [4] (setting [10]) turned out to be 9430; in test [4] (setting [11]), 9540. Also, in test [5], the outcome was inactive. The z-score in test [6] is 0.385 (inactive).
For the compound `N[C@@H](Cc1ccc(O)c(I)c1)C(=O)O`, the period change in test [1] is 0.02 h (inactive). Moreover, the inhibition in test [2] was -4% (inactive). In test [3], the fluorescence ratio (interference) was 0.9 (inactive). The fold change in test [4] (setting [8]) was 1.11 (inactive); in test [4] (setting [9]), 0.663. Moreover, the results for the cell count in test [4] (setting [10]) and in test [4] (setting [11]) were 11600 and 10400, respectively. Also, the outcome in test [5] was inactive. In addition, the z-score in test [6] is 0.59 (inactive).
As to `C[C@@H]1C(=O)NC2=Nc3cccc(Cl)c3CN21`, in test [1], the period change was 0.025 h (inactive). Further, in test [2], the inhibition is 0% (inactive). In addition, the fluorescence ratio (interference) in test [3] was 1 (inactive). Besides, the results for the fold change in test [4] (setting [8]) and in test [4] (setting [9]) were 0.957 (inactive) and 1.63, respectively. For the same compound, the cell count in test [4] (setting [10]) stood at 9040; in test [4] (setting [11]), 9450. Besides, the call in test [5] was inactive. The z-score in test [6] was 0.635 (inactive).
For the compound `[N-]=[N+]=Nc1ccc(C(=O)CSC[C@H](NC(=O)CC[C@H](N)C(=O)O)C(=O)NCC(=O)O)cc1`, in test [1], the period change is 0 h (inactive). The inhibition in test [2] is -5% (inactive). Moreover, the fluorescence ratio (interference) in test [3] is 0.9 (inactive). Further, the fold change was 0.923 (inactive) in test [4] (setting [8]) and 1.4 in test [4] (setting [9]). The values for the cell count in test [4] (setting [10]) and in test [4] (setting [11]) were 5390 and 5840, respectively. For the same compound, the call in test [5] was inactive. The z-score in test [6] was -1.12 (inactive).
On to `C=CC[C@H](N)C(=O)O`, for which, in test [1], the period change is -0.185 h (inactive). The inhibition in test [2] is -3% (inactive). Further, in test [3], the fluorescence ratio (interference) was 1 (inactive). For the same compound, the fold change is 0.944 (inactive) in test [4] (setting [8]) and 0.719 in test [4] (setting [9]). The cell count in test [4] (setting [10]) was determined as 9830; in test [4] (setting [11]), 10400. In addition, the outcome in test [5] was inactive. Besides, the z-score in test [6] was 0.62 (inactive).
Turning to `COc1ccccc1CNCCCCCCNCCCCCCCCNCCCCCCNCc1ccccc1OC`, the period change in test [1] was 0.295 h (inactive). For the same compound, the inhibition in test [2] was 11% (inactive). For the same compound, in test [3], the fluorescence ratio (interference) was 1 (inactive). Further, the figures for the fold change in test [4] (setting [8]) and in test [4] (setting [9]) were 1.1 (inactive) and 0.839, respectively. The cell count in test [4] (setting [10]) was determined as 8650; in test [4] (setting [11]), 7890. Moreover, the outcome in test [5] was inactive. Moreover, in test [6], the z-score was -1.19 (inactive).
Turning to `CC1=C(C(=O)O)N2C(=O)[C@@H](NC(=O)C(N)C3=CCC=CC3)[C@H]2SC1` (stereo partly drawn), the period change in test [1] is -0.045 h (inactive). In addition, the inhibition in test [2] is 0% (inactive). In addition, the fluorescence ratio (interference) in test [3] is 1 (inactive). Besides, the fold change in test [4] (setting [8]) is 1.02 (inactive); in test [4] (setting [9]), 1.79. Further, the cell count came out at 10500 in test [4] (setting [10]) and 10300 in test [4] (setting [11]). Further, in test [5], the compound was classed as inactive. Further, in test [6], the z-score is -0.29 (inactive).
With `NC1C=CC=C(C(=O)O)C1` (stereo not drawn), the period change in test [1] is 0.115 h (inactive). For the same compound, in test [2], the inhibition is 0% (inactive). For the same compound, the fluorescence ratio (interference) in test [3] was 1 (inactive). Also, the fold change in test [4] (setting [8]) was 1.08 (inactive); in test [4] (setting [9]), 2.16. The figures for the cell count in test [4] (setting [10]) and in test [4] (setting [11]) were 9940 and 9200, respectively. The compound was called inactive in test [5]. Further, the z-score in test [6] was 0.355 (inactive).
